# Experimental data from publication PMC4336329 (PLoS ONE, 2015).
# About 2,200 (0.71%) of roughly 310,000 compounds showed an effect of 50% or more. The effect is printed as a negative number. Shown is part of a subset that was picked to be rich in strong results.
# Biological target: human ether-à-go-go-related gene (hERG) potassium channel (human, UniProt Q12809)
# Assay: primary screen, population patch clamp on CHO cells stably expressing hERG; higher = less effect of the substance
# Chain of human ether-à-go-go-related gene (hERG) potassium channel (Q12809 whole entry, looked up): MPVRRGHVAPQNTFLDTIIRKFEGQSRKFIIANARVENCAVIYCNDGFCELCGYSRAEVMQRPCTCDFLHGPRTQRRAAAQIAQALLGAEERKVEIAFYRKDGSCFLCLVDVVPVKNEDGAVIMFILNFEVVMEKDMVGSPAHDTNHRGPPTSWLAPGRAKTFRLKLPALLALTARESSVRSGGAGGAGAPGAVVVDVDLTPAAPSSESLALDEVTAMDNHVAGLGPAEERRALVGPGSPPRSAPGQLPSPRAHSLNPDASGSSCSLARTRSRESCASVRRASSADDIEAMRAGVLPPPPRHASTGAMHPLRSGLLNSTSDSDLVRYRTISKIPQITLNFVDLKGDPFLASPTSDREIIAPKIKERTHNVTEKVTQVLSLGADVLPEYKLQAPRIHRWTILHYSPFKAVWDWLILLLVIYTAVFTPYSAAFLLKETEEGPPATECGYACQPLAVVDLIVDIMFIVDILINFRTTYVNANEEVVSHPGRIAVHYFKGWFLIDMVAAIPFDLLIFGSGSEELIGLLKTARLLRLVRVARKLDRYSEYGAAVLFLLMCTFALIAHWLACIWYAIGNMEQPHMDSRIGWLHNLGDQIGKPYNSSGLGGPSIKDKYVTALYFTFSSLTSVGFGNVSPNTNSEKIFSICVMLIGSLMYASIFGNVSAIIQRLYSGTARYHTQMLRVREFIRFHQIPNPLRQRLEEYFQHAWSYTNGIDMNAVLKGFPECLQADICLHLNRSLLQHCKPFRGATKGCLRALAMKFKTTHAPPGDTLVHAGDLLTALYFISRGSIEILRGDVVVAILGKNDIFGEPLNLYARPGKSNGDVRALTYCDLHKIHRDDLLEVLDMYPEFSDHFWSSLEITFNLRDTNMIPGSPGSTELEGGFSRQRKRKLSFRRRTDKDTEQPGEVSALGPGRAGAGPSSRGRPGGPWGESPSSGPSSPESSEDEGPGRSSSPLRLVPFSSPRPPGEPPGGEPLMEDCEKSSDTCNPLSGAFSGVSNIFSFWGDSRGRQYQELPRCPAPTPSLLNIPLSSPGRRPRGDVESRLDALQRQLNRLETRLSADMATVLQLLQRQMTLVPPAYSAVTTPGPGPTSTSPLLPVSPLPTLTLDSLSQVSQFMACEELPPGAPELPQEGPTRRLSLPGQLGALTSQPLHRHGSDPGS
row,SMILES,"hERG current change (%, negative = inhibition) at 1uM [%]"
1,CNc1nnc(SCC(=O)N2c3ccccc3NC(=O)CC2C)s1 (stereo not drawn),6.91
2,O=C1CCCN1CCCNS(=O)(=O)c1ccc(F)c(F)c1,13.5
3,CCOc1ccc(-n2c(-c3ccc(OC)cc3)c[n+]3c2CCCCC3)cc1.[Br-],-39.1
4,CCOc1cc(C2NC(=O)NC(C)=C2C(=O)OC(C)CC)cc(Br)c1O (stereo not drawn),10.2
5,O=C(CN1CCN(S(=O)(=O)N2CCCCCC2)CC1)Nc1ccc(F)cc1,-75.1
6,CCOC(=O)CNc1c(-c2ccc(O)cc2)nc2ccc(Cl)cn12.Cl,-13.3
7,CSC1=NC2(CC(c3ccccc3)Oc3cc(O)ccc32)CC(C)(C)N1 (stereo not drawn),-68.8
8,CC(C)C[C@@H](C(=O)NC1CCN(Cc2ccccc2)CC1)N1C(=O)N2CCc3c([nH]c4ccccc34)[C@@]2(C)C1=O,-12.1
9,CN1CCN(C(=O)/C(=C/c2ccc(F)cc2)c2ccsc2)CC1.Cl,-52.8
10,COCCNC(=O)c1ccc(CSc2nc3ccccc3s2)cc1,3.95
11,COc1ccc(C(=O)CCN2CCN(c3ccc(OC)cc3)CC2)cc1,-74.1
12,CCN(CC)c1ccc2ccc(=O)oc2c1,7.92
13,O=C1CC2(CCN(C(=O)c3ccccc3[N+](=O)[O-])CC2)Oc2ccccc21,-19
14,Cc1ccc(S(=O)(=O)N(C)C)cc1NC(=O)COC(=O)C1CC1,17.3
15,CCOc1ccc(CN(C)CC(=O)NCc2ccccc2Cl)cc1,-73.6
16,CC(Nc1nc(N2CCNCC2)nc2ccccc12)c1ccccc1 (stereo not drawn),-31.7
17,COc1ccc(-c2nc(NCCCN(C)C)c3ccccc3n2)cc1.Cl,3.72
18,O=C(NCCc1ccccc1)C1CCC(=O)N(Cc2ccc(Cl)cc2)C1 (stereo not drawn),5.85
19,Cc1ccc2nsnc2c1NC(=O)c1cccnc1Cl,15.1
20,NC(=O)Nc1ccccc1C(=O)NCCc1ccccc1,9.22
21,CCCCN(C)Cc1c(C)[nH]c2ccccc2c1=O,-8.8

row,SMILES,"hERG current change (%, negative = inhibition) at 1uM [%]"
1,CCOc1ccc(N2C(=O)CC(N3CCN(C4CCc5ccccc5C4)CC3)C2=O)cc1 (stereo not drawn),-65.5
2,Cc1cccn2c(=O)c3cc(C(=O)NCCN4CCOCC4)c(=N)n(CCCN4CCOCC4)c3nc12,16.7
3,Cc1ccc(C(=O)Nc2cccc(C(F)(F)F)c2)cc1NC(=O)c1csc(-c2ccncc2)n1,-17.1
4,CCOc1cc(NC(=S)NCCCN2CCOCC2)c(OCC)cc1NC(=O)c1cccc(F)c1,-0.782
5,COc1ccc(C(=O)C2CCCN(Cc3c(O)cccc3OC)C2)cc1OC (stereo not drawn),-7.05
6,COc1ccc(-c2csc(N(CCCN(C)C)C(=O)c3ccccc3Cl)n2)cc1.Cl,-12.5
7,O=C1c2ccccc2C(=O)N1CSc1ncccn1,1.65
8,CN1C2CCC1CC(OC(=O)c1ccc(Cl)cc1)C2.Cl (stereo not drawn),-9.75
9,COc1ccc(OCc2cc(C(=O)NCC(C)(C)N3CCOCC3)no2)c(Cl)c1,0.582
10,CCOc1ccc2nc(N3CCC(C(=O)N4CCN(c5ccccn5)CC4)CC3)sc2c1,-17.4
11,Cc1cnc(C(=O)OCC(=O)Nc2cc(S(=O)(=O)N3CCCCC3)ccc2Cl)cn1,19.4
12,Cc1ccc2nc(C)c3c(c2c1)N(c1ccc(F)cc1)CC3,-94.5
13,CCOC(=O)C1CCN(c2ccc(Cl)nn2)CC1,0.0696
14,CC(C)CN1C2CCCC1CC(NC(=O)c1ccc([N+](=O)[O-])cc1)C2 (stereo not drawn),-70.1
15,COc1ccc(-c2cc(N)n(S(=O)(=O)Cc3ccccc3)n2)c(OC)c1,-4.34
16,CCOC(=O)C1(CCc2ccccc2)CCN(Cc2ccn[nH]2)CC1,-43.8
17,CCOc1ccc(C(=S)N2CCN(C)CC2)cc1,-84.3
18,CC(=O)N1CCN(c2ccc(NC(=O)c3ccc(Br)o3)cc2Cl)CC1,-1.25
19,C=CCC1c2cccc(C(=O)O)c2C(=O)N1c1cccc(C)c1 (stereo not drawn),11.5
20,CC(NCC(=O)Nc1ccccc1C(=O)NC1CC1)c1ccc(S(C)(=O)=O)cc1 (stereo not drawn),10.9
21,O=C(Cn1cccc1C(=O)c1ccccc1)NCCCN1CCc2ccccc2C1,-41.7
